The results in this text go back to PubChem BioAssay (Tox21).

“And” between values parts separate entries of the source, which are not always exact repeats. Equal values may be shown once. Records with an inconclusive call do not appear. More than one record can exist for a structure, and the calls need not agree. The source made the active and inactive calls. Unless noted, calls follow the shape of the dose curve; as a rule, active = well fitted curve in the direction sought with a large enough effect in the repeat runs; inconclusive = weak or mixed curves; inactive = no such curve, though single readings can be large; an effect the other way counts as inactive or inconclusive.

Assay [1] is described as follows: qHTS assay to test for compound auto fluorescence at 535 nm (green) in HEK293 cells (AID 720680). (In general: qHTS replaces the single test concentration by a dilution series.)
Assay [2] can be described thus: qHTS assay to test for compound auto fluorescence at 460 nm (blue) in HEK293 cell free culture (AID 720681). The method, boiled down:
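Blue fluorescence (Ex 405/Em 460 nm, triamterene-equivalent) was read immediately after pin transfer of compound or DMSO into medium (DMEM, 10% FBS) without cells.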

Assay [3] is described as follows: qHTS assay to test for compound auto fluorescence at 535 nm (green) in HEK293 cell free culture (AID 720682). The method in brief: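 No cells present: wells hold DMEM supplemented with 10% FBS, into which compound or vehicle is pinned. Green emission is then recorded (485 nm excitation, 535 nm emission) and scaled to fluorescein.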
A short description of assay [4]: qHTS assay to test for compound auto fluorescence at 590 nm (red) in HEK293 cell free culture (AID 720683). The method, boiled down:
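Red-channel autofluorescence of compounds in culture medium (DMEM, 10% FBS), no cells, measured at 540/590 nm. Rose Bengal sodium is the reference fluorophore for equivalence.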

A short description of assay [5]: qHTS assay to test for compound auto fluorescence at 590 nm (red) in HepG2 cell free culture (AID 720684). The method in brief: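 Steps: dispense MEM/10% FBS medium, no cells; pin compound or DMSO vehicle; read red channel, Ex/Em 540/590 nm. Output given as Rose Bengal sodium equivalents.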
Assay [6] is described as follows: qHTS assay to test for compound auto fluorescence at 460 nm (blue) in HepG2 cell free culture (AID 720685). The method in brief: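 Compound (23 nL) or DMSO pinned into cell-free MEM with 10% FBS; blue fluorescence read at 405/460 nm excitation/emission, expressed as auto-fluorescence equivalency to triamterene.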
Assay [7] in a line: qHTS assay to test for compound auto fluorescence at 535 nm (green) in HepG2 cell free culture (AID 720686).
The nature of assay [8]: qHTS assay to test for compound auto fluorescence at 460 nm (blue) in HepG2 cells (AID 720687). The method, boiled down:
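Blue-channel autofluorescence (Ex/Em 405/460 nm, triamterene-equivalent) was measured after 1 hr compound exposure at 37 C, 5% CO2. Cells were HepG2, plated overnight at 37 C in MEM plus 10% FBS.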

The nature of assay [9]: qHTS assay to identify small molecule antagonists of the glucocorticoid receptor (GR) signaling pathway - cell viability counter screen (AID 720693). Also: nearly all actives have a fitted effect of over 55% in size. Also: potency is read from the fitted curve at half-maximal effect.
A short description of assay [10]: qHTS assay for identifying genotoxic compounds that show differential cytotoxicity against isogenic chicken DT40 cell lines with known DNA damage response pathways - wild type cell line (AID 743012). Also: nearly all actives have a fitted effect of over 60% in size. Also: potency is read from the fitted curve at half-maximal effect. The method in brief:
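First, wild type DT40 cells were plated at 300 per well and equilibrated about 0.5 h at 37 C/5% CO2. Next, compounds in DMSO were added and exposure lasted 40 h. Finally, CellTiter-Glo was added for 30 min at room temperature and luminescence recorded.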

Assay [11] is described as follows: qHTS assay for identifying genotoxic compounds that show differential cytotoxicity against isogenic chicken DT40 cell lines with known DNA damage response pathways - Rad54/Ku70 mutant cell line (AID 743015). Also: nearly all actives have a fitted effect of over 60% in size. Also: potency is read from the fitted curve at half-maximal effect.
Assay [12] is described as follows: qHTS assay to identify small molecule antagonists of the androgen receptor (AR) signaling pathway - cell viability counter screen (AID 743033; also: nearly all actives have a fitted effect of over 45% in size; also: potency is read from the fitted curve at half-maximal effect).
The target of assay [13] is Androgen receptor (Homo sapiens) (UniProt P10275). Put plainly: qHTS assay to identify small molecule agonists of the androgen receptor (AR) signaling pathway (AID 743036; active = well fitted activation curve with a large enough effect in the signal ratio in the repeat runs, with a control signal flat, not every such curve was filed as active; the % refers to the signal ratio). The method in brief: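 Quantitative HTS of the Tox21 10K library in HEK293 cells bearing a stably integrated UAS-controlled beta-lactamase reporter. Compound exposure lasted 16 h at 37C. Reporter activity was detected by FRET substrate fluorescence after 2 h at room temperature.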

Assay [14] in a line: qHTS assay to identify small molecule antagonists of the androgen receptor (AR) signaling pathway using the MDA cell line - cell viability counter screen (AID 743041; also: nearly all actives have a fitted effect of over 45% in size; also: potency is read from the fitted curve at half-maximal effect). The method, boiled down:
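Cells were plated at 3,000 per well and left 5 h. Compounds in DMSO were then pinned in, followed by R1881. After 16 h at 37C, CellTiter-Fluor fluorescence gave viability.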

Assay [15] addresses Androgen receptor (Homo sapiens) (UniProt P10275). Put plainly: qHTS assay to identify small molecule antagonists of the androgen receptor (AR) signaling pathway using the MDA cell line (AID 743042; also: nearly all actives have a fitted effect of over 55% in size; also: potency is read from the fitted curve at half-maximal effect). The method, boiled down:
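Antagonist mode: compounds plus R1881 agonist added to MDA-kb2 AR-luc cells, incubated 16 h at 37C. Luciferase reporter luminescence quantified, with multiplexed CellTiter-Fluor readout for cell viability.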

Assay [16] in a line: qHTS assay to identify small molecule antagonists of the thyroid receptor (TR) signaling pathway - cell viability counter screen (AID 743064). Also: nearly all actives have a fitted effect of over 50% in size. Also: potency is read from the fitted curve at half-maximal effect. The method, boiled down:
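Rat GH3 pituitary tumor cells stably expressing two TR response elements driving luciferase were plated, rested 4 h, then dosed with library compounds and T3 (1 nM final). After 23.5 h at 37 °C, CellTiter-Fluor was added for 30 min and fluorescence recorded.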

In assay [17] the target is Glucocorticoid receptor (Homo sapiens) (UniProt P04150). Put plainly: qHTS assay to identify small molecule agonists of the glucocorticoid receptor (GR) signaling pathway (AID 720691; active = well fitted activation curve with a large enough effect in the signal ratio in the repeat runs, not every such curve was filed as active; the % refers to the signal ratio). The method, boiled down:
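qHTS in GR-bla HeLa cells: 4 h settling at 37 C/5% CO2, 18 h compound incubation at 37 C, 2 h LiveBLAzer B/G FRET substrate at room temperature, fluorescence intensity measured.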

Assay [18] has the same target. Put plainly: qHTS assay to identify small molecule antagonists of the glucocorticoid receptor (GR) signaling pathway (AID 720692; active = well fitted inhibition curve with a large enough effect in the signal ratio in the repeat runs, not every such curve was filed as active; the % refers to the signal ratio). The method in brief: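 Inhibition of glucocorticoid signalling is measured in HeLa cells with a GRE-controlled beta-lactamase reporter; cells are co-treated with compound and 5 nM dexamethasone (final) for 18 h before FRET substrate readout.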

Assay [19] can be described thus: qHTS assay to identify small molecule antagonists of the thyroid receptor (TR) signaling pathway (AID 743065). Also: series mostly up to about 70 µM; nearly all actives have a fitted effect of over 55% in size. The method in brief:
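Antagonism measured as loss of luciferase signal in GH3 cells stably carrying a TRE-luciferase reporter, co-treated with compound and T3 (1 nM final) for 23.5 h at 37 C. Viability was read in the same well by CellTiter-Fluor.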

Assay [20] in a line: qHTS assay for identifying genotoxic compounds that show differential cytotoxicity against isogenic chicken DT40 cell lines with known DNA damage response pathways - Rev3 mutant cell line (AID 743014). Also: nearly all actives have a fitted effect of over 55% in size. Also: potency is read from the fitted curve at half-maximal effect.

Androgen receptor (Homo sapiens), sequence (P10275 whole entry, looked up): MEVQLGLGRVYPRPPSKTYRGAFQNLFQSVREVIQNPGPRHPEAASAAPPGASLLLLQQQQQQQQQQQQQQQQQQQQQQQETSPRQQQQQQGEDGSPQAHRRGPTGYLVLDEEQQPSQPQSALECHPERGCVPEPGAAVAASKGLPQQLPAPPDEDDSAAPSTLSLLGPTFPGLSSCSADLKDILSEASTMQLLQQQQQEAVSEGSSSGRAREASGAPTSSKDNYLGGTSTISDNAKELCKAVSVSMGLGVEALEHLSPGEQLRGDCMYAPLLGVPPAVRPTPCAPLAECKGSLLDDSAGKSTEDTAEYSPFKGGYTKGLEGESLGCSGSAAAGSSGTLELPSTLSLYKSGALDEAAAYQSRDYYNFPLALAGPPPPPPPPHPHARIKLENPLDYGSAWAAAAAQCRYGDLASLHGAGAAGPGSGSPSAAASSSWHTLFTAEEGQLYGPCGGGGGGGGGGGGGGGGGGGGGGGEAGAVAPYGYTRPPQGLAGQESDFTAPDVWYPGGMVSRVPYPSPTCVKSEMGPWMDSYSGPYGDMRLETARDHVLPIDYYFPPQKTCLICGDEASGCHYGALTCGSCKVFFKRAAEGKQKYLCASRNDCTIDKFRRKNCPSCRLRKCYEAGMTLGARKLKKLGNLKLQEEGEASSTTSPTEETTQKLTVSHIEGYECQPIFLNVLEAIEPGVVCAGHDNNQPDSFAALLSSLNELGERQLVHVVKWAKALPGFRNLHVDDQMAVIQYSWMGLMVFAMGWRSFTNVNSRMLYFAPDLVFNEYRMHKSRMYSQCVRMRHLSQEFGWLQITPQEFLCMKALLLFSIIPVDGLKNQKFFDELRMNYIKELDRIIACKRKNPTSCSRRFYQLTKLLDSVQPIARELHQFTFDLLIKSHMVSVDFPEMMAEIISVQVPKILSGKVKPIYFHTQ
Glucocorticoid receptor (Homo sapiens), sequence (P04150 whole entry, looked up): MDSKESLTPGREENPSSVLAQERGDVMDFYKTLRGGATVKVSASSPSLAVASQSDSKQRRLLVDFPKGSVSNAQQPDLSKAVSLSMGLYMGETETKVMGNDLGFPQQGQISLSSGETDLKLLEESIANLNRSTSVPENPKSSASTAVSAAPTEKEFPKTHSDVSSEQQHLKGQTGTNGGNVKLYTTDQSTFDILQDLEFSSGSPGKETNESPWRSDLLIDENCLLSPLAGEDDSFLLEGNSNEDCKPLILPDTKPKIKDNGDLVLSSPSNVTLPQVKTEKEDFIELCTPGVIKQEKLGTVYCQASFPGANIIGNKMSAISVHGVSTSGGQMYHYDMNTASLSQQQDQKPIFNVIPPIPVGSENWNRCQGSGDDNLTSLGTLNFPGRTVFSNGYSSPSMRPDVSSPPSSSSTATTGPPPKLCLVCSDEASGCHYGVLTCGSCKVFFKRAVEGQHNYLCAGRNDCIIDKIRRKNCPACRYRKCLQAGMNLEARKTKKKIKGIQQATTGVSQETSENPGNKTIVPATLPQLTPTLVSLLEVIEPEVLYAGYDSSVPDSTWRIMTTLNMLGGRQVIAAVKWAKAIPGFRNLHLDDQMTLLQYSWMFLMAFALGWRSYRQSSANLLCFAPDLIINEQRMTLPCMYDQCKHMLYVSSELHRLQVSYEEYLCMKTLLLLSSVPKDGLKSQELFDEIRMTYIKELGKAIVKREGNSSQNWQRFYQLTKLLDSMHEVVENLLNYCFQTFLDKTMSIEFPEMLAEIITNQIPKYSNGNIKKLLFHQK

As for `CC1=CCC(C(C)(C)O)CC1` (stereo unspecified), the Potency result in assay [1], in assay [3], in [4], in assay [5], in assay [7] and in [9] was “inactive” in each case. In addition, the Potency entry in assay [10], in assay [11], in assay [12], in [14], in assay [15] and in assay [16] was “inactive” in each case. Besides, the outcome in assay [2], in [6], in [8] and in assay [13] was inactive.

For the compound `CC(C)CC(C)(O)C#CC(C)(O)CC(C)C` (stereo unspecified), the Potency entry in assay [1], in assay [3], in assay [4], in assay [5], in [7] and in assay [17] was “inactive” in each case. Moreover, the Potency entry in [18], in [9], in assay [10], in assay [12], in [14] and in assay [16] was “inactive” each time. Also, the Potency entry in [19] is “inactive”. The outcome in [2], in assay [6] and in [8] was inactive. Besides, the Potency in assay [11] was 54.5 µM (active).

`O=C(c1ccc(OCCN2CCCCC2)cc1)c1c(-c2ccc(O)cc2)sc2cc(O)ccc12`: the Potency entry in [1], in [3], in assay [4], in assay [5] and in assay [7] was “inactive” in each case. Besides, the compound was classed as inactive in assay [2], in assay [6] and in assay [8]. The Potency in [9] is 23.9 µM (active); in [10] it was 3.35 µM (active) and 27.3 µM (active) and 5.45 µM (active); in assay [20] it was 1.06 µM (active) and 612 nM (active) and 686 nM (active); in [11] it was 7.5 µM (active) and 9.7 µM (active) and 1.37 µM (active); in assay [12] it was 21.9 µM (active) and 38.9 µM (active); in [14], 68.7 µM (active) and 61.1 µM (active). In addition, the Potency in assay [16] is 6.68 µM (active) and 4.33 µM (active) and 6.11 µM (active).

Regarding `Cc1[nH]c(=O)c(C#N)cc1-c1ccncc1`, the Potency result in [1], in assay [3], in assay [4], in assay [5], in [7] and in [9] was “inactive” each time. For the same compound, the Potency result in [10], in assay [20], in assay [11], in [12], in assay [14] and in assay [16] was “inactive” each time. The result in assay [2], in assay [6] and in [8] was inactive.

As to `CC(C)=CCC/C(C)=C\CO`, the Potency entry in assay [1], in assay [3], in assay [4], in assay [5], in assay [7] and in assay [17] was “inactive” throughout. Moreover, the Potency result in assay [18], in assay [9], in assay [11], in assay [12], in [14] and in assay [16] was “inactive” each time. The Potency entry in [19] was “inactive”. The call in [2], in assay [6], in [8] and in [13] was inactive. The Potency result in assay [20] was “inactive and 61.1 µM (active)”.

For the compound `O=C(Nc1ccc(Cl)cc1)Nc1ccc(Cl)c(Cl)c1`, the Potency entry in assay [1], in assay [3], in [4], in assay [5] and in [7] was “inactive” throughout. Further, the call in assay [2] and in assay [8] was inactive. The Potency in assay [9] was 4.77 µM (active) and 7.73 µM (active) and 6.92 µM (active); in [10] it was 3.35 µM (active) and 6.08 µM (active) and 2.73 µM (active); in [20], 2.66 µM (active) and 4.31 µM (active) and 2.17 µM (active); in assay [11], 2.66 µM (active) and 5.42 µM (active) and 2.17 µM (active); in assay [12], 3.38 µM (active) and 1.94 µM (active) and 3.89 µM (active); in assay [14], 24.3 µM (active). The Potency in assay [15] is 43.1 µM (active) and 13.7 µM (active); in assay [16], 4.22 µM (active) and 3.44 µM (active).
